PubChem BioAssay AID651965 (National Center for Advancing Translational Sciences (NCATS), 2013)
Among all 340,000 compounds or so, about 6,400 (1.9%) were called active. Another 4% or so got no clear call; they are omitted. The sample as a whole holds a higher share of actives than the screen did. A number with no mark means an inactive call. The call rests on the fitted dose curve; in most records, active means well fitted falling curve with a large enough effect; inconclusive means small, poorly fitted or top-dose-only effect; inactive means no such curve, though single readings can be large or run the other way.

target: ATP-dependent Clp protease proteolytic subunit (Bacillus subtilis (strain 168)) (UniProt P80244); assay: qHTS Assay for Activators of ClpP; further: the source files actives as falling curves though it sought activators and does not explain the sign; nearly all actives have a fitted effect of over 65% in size; details: purified B. subtilis ClpP, FRET peptide cleavage, 20 min; series mostly up to 57.5 µM; activity change, negative = active: at the top concentration
How it was run: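 FRET quenching reversal measured ClpP activation: 10 microg/mL B. subtilis ClpP at pH 8 with the FRET-FV decapeptide, read at 430 nm after 320 nm excitation. The 20-min minus 0-min signal was scaled between DMSO/no-enzyme wells and ADEP (5.8 microM final).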
Potency means the concentration at half of the fitted maximal effect.

Sequence of ATP-dependent Clp protease proteolytic subunit (Bacillus subtilis (strain 168)) (P80244 whole entry, looked up): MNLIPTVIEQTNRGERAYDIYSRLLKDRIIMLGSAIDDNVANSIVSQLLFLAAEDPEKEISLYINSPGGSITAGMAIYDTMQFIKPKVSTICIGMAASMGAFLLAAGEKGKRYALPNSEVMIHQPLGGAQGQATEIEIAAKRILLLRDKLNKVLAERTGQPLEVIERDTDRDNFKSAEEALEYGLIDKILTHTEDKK

Row | SMILES | activity change, negative = active | Potency
1 | C[C@H]1CN([C@@H](C)CO)C(=O)CCCn2nncc2CO[C@@H]1CN(C)Cc1ccc(Oc2ccccc2)cc1 | -1.47% | –
2 | O=C(C(=O)N1CCN(c2ccccc2)CC1)c1ccc2c(c1)OCO2 | 0.571% | –
3 | CC1=C(C(=O)N2CCOCC2)CC(CC(=O)NCc2cccs2)C(=O)N1CCCN1CCCC1=O (stereo not drawn) | -0.996% | –
4 | CCOC(=O)[C@]12CCCC=C1N(CCC1=CCCCC1)C(=O)[C@H](CC(=O)N1CCSCC1)C2 | 0.986% | –
5 | COc1cccc(C(O)c2nc(-c3ccc(C)c(C)c3)cs2)c1 (stereo not drawn) | -3% | –
6 | Cc1cccc(C)c1-n1nnnc1C(CCc1ccccc1)N1CCN(C/C=C/c2ccccc2)CC1 (stereo not drawn) | 2.81% | –
7 | COCCNC(=O)c1cc2c(Br)ccc(Br)c2nc1N | -6.95% | –
8 | Cc1ccc2nc(-c3ccc(SCC(=O)Nc4cc(C)on4)nc3)[nH]c2c1 | – | 31.6 µM (active)
9 | CCCCCC(=O)N1CCN(S(=O)(=O)c2ccc3c(c2)OCCCO3)CC1 | – | 28.2 µM (active)
10 | CCCc1nc2sc3c(c2c(=O)n1NC(=O)CCCl)CCCC3 | 1.41% | –
11 | COCCn1nnnc1C(c1ccccc1Cl)N1CCN(c2ccccc2OC)CC1 (stereo not drawn) | 16.9% | –
12 | O=C(Nc1ccccc1)N1CCC(C(=O)N2CCN(Cc3ccccc3)CC2)CC1 | -1.62% | –
13 | CC(C)(C)c1ccc(OCC(=O)N2CCC(c3nc4ccccc4s3)CC2)cc1 | 0.0567% | –
14 | Cc1ccc(-c2cnc(C(O)c3cccc(C)c3C)[nH]2)cc1 (stereo not drawn) | -0.238% | –
15 | Cc1cn([C@H]2C[C@H](O)[C@@H](/C=C/C(=O)NCCCc3ccccc3)O2)c(=O)[nH]c1=O | -2.25% | –
16 | CN(C)c1ccc(/C=N/NC(=O)c2ccc(Cn3cc(Br)cn3)o2)cc1 | -1.66% | –
17 | CC(C)(C)CC(=O)Nc1nc(C(N)Cc2ccc(C(F)(F)F)cc2)cs1 (stereo not drawn) | -1.68% | –
18 | O=C(COC(=O)c1ccccc1)c1ccc2c(c1)OCCO2 | -1.68% | –
19 | C#CC(C)(C)NC(=O)c1cnc(-c2ccccc2)nc1-c1ccccc1 | -0.381% | –
20 | CCOC(=O)[C@]12CCCC=C1N(Cc1ccc3c(c1)OCO3)C(=O)[C@H](CC(=O)N1CCN(C(=O)c3ccco3)CC1)C2 | -3.46% | –
21 | O=C(NCCc1ccccc1)c1cnc2sc(N3CCCC3)nn2c1=O | 23.7% | –
22 | O=C(COC(=O)c1ccccc1OCCOc1ccccc1)Nc1cccc(Br)c1 | 0.0233% | –
23 | COc1cccc(CNC(=O)[C@@H]2CCCN2C(=O)[C@@H]2CCCN2C(=O)c2ccccc2)c1 | -3.48% | –
24 | COc1ccc(Cn2c(C)c(C)c(C#N)c2NC(=O)Nc2ccc(F)cc2)cc1 | 1.75% | –
25 | C=CCc1cccc2cc(C(=O)N3CCN(C(=O)OCC)CC3)c(=O)oc12 | -12.7% | –
26 | COc1ccc(C(=O)OCC(=O)Nc2ccc3[nH]c(=O)[nH]c3c2)c(OC)c1OC | -5.3% | –

Row | SMILES | activity change, negative = active | Potency
27 | O=C(Cn1c(-c2ccccn2)nc2ccccc21)NCCN1CCOCC1 | – | 28.2 µM (active)
28 | COC(=O)c1cc(OC)c(OC)cc1NC(=O)C1CCCO1 (stereo not drawn) | – | 20 µM (active)
29 | CCCCNC(=O)C[C@@H]1C[C@@]2(C(=O)OCC)CCC=C2N(Cc2cccc3ccccc23)C1=O | 0.695% | –
30 | Cc1cc(=O)oc2cc(OC(C)C(=O)NCCc3ccc(S(N)(=O)=O)cc3)ccc12 (stereo not drawn) | 3.63% | –
31 | Cc1nc2sc(C)c(C)n2c(=O)c1S(=O)(=O)NCCc1ccc(Cl)cc1 | – | 3.98 µM (active)
32 | CCOC(=O)N1CCN(C(=O)c2ccc3nc4cc(Cl)ccc4c(=O)n3c2)CC1 | – | 3.55 µM (active)
33 | CC1(C)Cc2c(sc(NC(=O)C(=O)N3CCOCC3)c2C#N)CO1 | -0.519% | –
34 | O=[N+]([O-])c1cccc2ncccc12 | -1.58% | –
35 | CCN1C(=O)[C@H]2[C@@H](c3ccc(C(F)(F)F)cc3)N[C@]3(CCCN(Cc4ccc(Br)cc4)C3=O)[C@H]2C1=O | -0.527% | –
36 | COc1ccc(N2CCN(C(=O)CSc3nnc4ncccn34)CC2)cc1 | -0.882% | –
37 | CN1OC[C@@H]2CN(S(=O)(=O)c3cccc4ccccc34)[C@H](c3ccc(N4CCCCC4)cc3)C[C@@H]21 | -4.18% | –
38 | CCOC(=O)c1ccc(-n2c(CCC(=O)O)ccc2-c2ccccc2)cc1 | -2.4% | –
39 | CC1(C)CC(=O)c2cc(C(=O)NCc3ccccc3)c(=O)[nH]c2C1 | -8.46% | –
40 | COc1cccc2[nH]c(C(=O)NCCc3ccccc3)cc12 | 4.06% | –
41 | O=C(O)c1ccc(/C=N/NC(=O)c2ccc(Br)cc2)cc1 | -2.02% | –
42 | CCN(C(=O)COc1cccnc1[N+](=O)[O-])C1CCS(=O)(=O)C1 (stereo not drawn) | – | 28.2 µM (active)
43 | CSc1ncnc2c1ncn2CCCNCC1CCCCC1 | -2.79% | –
44 | COc1cc2nc(Cl)nc(NC3CC3)c2cc1OC | -8.73% | –
45 | CCc1ccc(C2C(C(=O)Nc3ccccc3)=C(C)Nc3c(C(=O)Nc4ccc(C)cc4)cnn32)cc1 (stereo not drawn) | – | 31.6 µM (active)
46 | COc1ccc(Cl)cc1-c1cc(C(=O)Nc2cc(OC)c(OC)c(OC)c2)[nH]n1 | -0.634% | –
47 | COc1ccc(OC)c(C(=O)c2ccc(Cl)cc2)c1 | -4.97% | –
48 | Cc1ccccc1S(=O)(=O)NC(=O)C1(C)CCN1C(=O)Cc1ccc(Cl)cc1Cl (stereo not drawn) | -3.3% | –
49 | CCCc1cc(=O)oc2c(C)c(OCC(=O)Nc3ccccn3)ccc12 | 4% | –
50 | CCc1cc(=O)oc2cc(C)cc(OC(C)C(=O)O)c12 (stereo not drawn) | – | 3.55 µM (active)
51 | O=C(COC(=O)c1ccc(F)cc1)Nc1ccc2c(c1)OCO2 | -1.94% | –
52 | O=C(CN1CCOCC1)Nc1c2c(nc3c1CCC3)CCC2 | -0.252% | –

Row | SMILES | activity change, negative = active | Potency
53 | Cc1ccc2oc(=O)ccc2c1 | -7.73% | –
54 | CCOC(=O)NN1C(=O)c2ccccc2NC1c1cccc(O)c1 (stereo not drawn) | – | 31.6 µM (active)
55 | Cc1ccc(Cn2cc(CN3CC(N4CCN(C)CC4)CS3(=O)=O)nn2)cc1 (stereo not drawn) | -0.127% | –
56 | O=C(c1ccco1)N(Cc1cccs1)c1ccc(O)cc1 | -3.06% | –
57 | CC(=O)Nc1cc(C(=O)NCc2ccc(F)cc2Cl)ccc1Sc1ccc(Cl)cc1 | -9.43% | –
58 | N#Cc1ccc[n+](CC(=O)c2ccc(F)cc2)c1 | 0.138% | –
59 | CC1(C(=O)NCc2ccc(F)c(F)c2)Cc2c(-c3ccc4c(c3)OCO4)ccnc2O1 (stereo not drawn) | 5.31% | –
60 | CCc1nc2c(OCCc3cccc(OC)c3)cccn2c1N(C)C(=O)c1ccc(C)cc1 | -1.31% | –
61 | CN(/N=C/c1ccccc1)C(=S)c1ccccc1 | -1.22% | –
62 | CCOC(=O)c1ccc(NC(=O)c2cc(=O)[nH]c3ccccc23)cc1 | -7.27% | –
63 | CN1CCN(C(=O)c2ccc(NC(=O)c3ccc(Br)o3)cc2)CC1 | 1.14% | –
64 | CC1=C(C(=O)Nc2cccc(C(=O)NCC(C)c3ccccc3)c2)SCCO1 (stereo not drawn) | 0.0606% | –
65 | CC(C)C[C@@H](COCc1ccc(Cl)cc1)N1CCN(C(=O)c2ccc(Cl)cc2Cl)CCC1=O | -4.04% | –
66 | O=C(Nc1ccc(F)cc1)C(CCc1ccccc1)N1CCN(CC(=O)N2CCCC2)CC1 (stereo not drawn) | 1.39% | –
67 | COc1ccc2c(c1)c1ncn(Cc3ccccn3)c(=O)c1n2C | 4.35% | –
68 | O=S1(=O)CC(N2CCN(Cc3ccccc3F)CC2)CN1Cc1cn(Cc2ccccc2)nn1 (stereo not drawn) | 0.896% | –
69 | O=C1Nc2ccccc2NC(c2ccc3c(c2)OCO3)=C1N(Cc1ccc(F)cc1)C(=O)c1ccco1 | 1.77% | –
70 | CCOC(=O)C1=CCC2C(=O)N(Cc3ccccc3)C(=O)C12 (stereo not drawn) | 1.34% | –
71 | O=C1CC2(CCCCC2)Oc2ccc(OCC(=O)N3CCOCC3)cc21 | – | 10 µM (active)
72 | C=CCn1c(SCn2nnc3ccccc3c2=O)nnc1-c1ccc(Cl)cc1 | -1.24% | –
73 | FC(F)(F)c1cccc(-c2cc3ccccc3nc2N2CCCC2)c1 | – | 31.6 µM (active)
74 | COc1ccc(-c2ccnc(SCC(=O)N3CCOCC3)n2)cc1 | – | 15.8 µM (active)
75 | C[C@@H]1CN([C@@H](C)CO)C(=O)CCCn2nncc2CO[C@H]1CN(C)C(=O)Nc1ccc(C(F)(F)F)cc1 | -2.86% | –
76 | CCc1ccc(OCCCn2c(CCCNC(=O)C3CCCCC3)nc3ccccc32)cc1 | 1.41% | –
77 | Nc1ccc2nn(-c3ccc(Cl)cc3)nc2c1 | 7.76% | –
78 | COc1ccc2c(C)c(CCC(=O)NCc3ccc(OC)c(OC)c3)c(=O)oc2c1 | 4.37% | –

Row | SMILES | activity change, negative = active | Potency
79 | C(=Nc1ccc(/C=C/c2ccnc3ccccc23)cc1)Nc1ccc(/C=C/c2ccnc3ccccc23)cc1 | -6.68% | –
80 | COc1ccc(CNC(=O)c2cc3cccc(OC)c3oc2=O)cc1 | 0.159% | –
81 | CC(=O)C1=CCC(c2ccccc2)N(S(=O)(=O)c2ccc(C)cc2)C1 (stereo not drawn) | -14% | –
82 | COc1ccc(C(=O)NNS(=O)(=O)c2ccc(C)cc2)cc1 | -7.98% | –
83 | Cc1ccc(Cc2c(-c3ccco3)nc3ccc(Cl)cn23)cc1 | -11.6% | –
84 | O=C(OC1CC2CC1[C@H]1CCCCN1C2=O)N1CCOCC1 (stereo partly drawn) | 1.07% | –
85 | CSc1ccccc1-c1nnc(-c2ccc(Cl)cc2)o1 | – | 31.6 µM (active)
86 | CC(=O)NC(c1ccccc1)c1nc(-c2ccccc2C)cs1 (stereo not drawn) | -4.42% | –
87 | FC(F)(F)c1cc(-c2ccco2)nc(NCc2ccc(Cl)cc2)n1 | – | 28.2 µM (active)
88 | O=C(Nc1cccc(S(=O)(=O)N2CCOCC2)c1)C12CC3CC(CC(C3)C1)C2 | – | 31.6 µM (active)
89 | O=C1COc2ccc(-c3csc(-c4ccc(Cl)cc4)n3)cc2N1 | 3.36% | –
90 | COc1c(C)cc(C(O)c2ncc(-c3cccc(C(F)(F)F)c3)[nH]2)cc1C (stereo not drawn) | -7.79% | –
91 | COc1cccc(-n2cc(C(=O)NCc3cccc(Cl)c3)c3ccccc3c2=O)c1 | – | 25.1 µM (active)
92 | O=C(COC(=O)CNC(=O)c1ccco1)Nc1ccc(F)cc1 | – | 25.1 µM (active)
93 | CN(C)CCCn1c(N)c(C#N)c2nc(C#N)c(C#N)nc21 | -15.7% | –
94 | Cc1ccc(C(O)c2ncc(-c3ccccc3F)[nH]2)cc1F (stereo not drawn) | 0.929% | –
95 | CCOC(=O)c1[nH]c2ccc(OC)cc2c1NC(=O)CCN1CCN(Cc2ccccc2)CC1 | – | 31.6 µM (active)
96 | O=C(CC(CC(=O)c1ccccc1)c1ccco1)c1ccccc1 | -1.2% | –
97 | COc1cccc(-c2ccc3c(c2)N(Cc2ccccc2OC)C(=O)C(C)S3)c1 (stereo not drawn) | -0.0272% | –
98 | O=C(Oc1cccnc1)c1cc2ccccc2oc1=O | – | 28.2 µM (active)
99 | CC(C)c1cc(C(=O)N(C)C2CCCN(Cc3ccccc3F)C2)n(C)n1 (stereo not drawn) | -0.736% | –
100 | COc1cccc(-c2cnc3c(NC(C)=O)cc(-c4cc(F)ccc4OC)cn23)c1 | -4.6% | –
101 | Nc1ccccc1-c1nc2ccncc2[nH]1 | 3.69% | –
102 | CSc1ccc(CN2CCC2(C)C(=O)Nc2ccc(C)c(O)c2)cc1 (stereo not drawn) | 0.771% | –
103 | OC[C@@H]1CN(Cc2cccs2)C[C@H](n2cnc3c(NC4CCCC4)ncnc32)O1 | -2.11% | –
